Common to all, as to assay: SELEX-seq (CSI, HT-SELEX, round 3); SELEX-seq: 1x PBS (10 mM phosphate, 137 mM NaCl, 2.7 mM KCl) pH 7.6, 2.5 mM DTT, 50 ng/ul poly dI-dC, 0.1% BSA, 50 nM biotinylated bZIP (1:3 with partner for heterodimers), 100 nM library, room temperature, 1 h, 3 rounds; high values mean tight binding
Settings in all cases: protein: recombinant;recombinant; copies: 1;1; dsDNA, one strand shown

The target in assay [1] is FOS;DBP (Homo sapiens;Homo sapiens, UniProt P01100;Q10586 128-201;246-324, |).
Assay [2] addresses T1, ATF5;CEBPG (Homo sapiens;Homo sapiens, UniProt Q9Y2D1;P53567 199-275;52-130, |).
T1 sequence 1: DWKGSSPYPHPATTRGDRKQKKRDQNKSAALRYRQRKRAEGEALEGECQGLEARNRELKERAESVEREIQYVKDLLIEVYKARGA
T1 sequence 2: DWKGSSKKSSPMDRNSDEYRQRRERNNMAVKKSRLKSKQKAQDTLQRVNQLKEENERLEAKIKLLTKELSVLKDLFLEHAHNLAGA

The target of assay [3] is ATF5;CEBPA (Homo sapiens;Homo sapiens, UniProt Q9Y2D1;P49715 199-275;273-345, |).
Assay [4] deals with DDIT3;CEBPG (Homo sapiens;Homo sapiens, UniProt P35638;P53567 88-169;52-130, |).
For assay [5], the target named is MAFB;ATF4 (Homo sapiens;Homo sapiens, UniProt Q9Y5Q3;P18848 212-305;269-346, |).
The target of assay [6] is BATF2;JUN (Homo sapiens;Homo sapiens, UniProt Q8N1L9;P05412 8-85;243-316, |).
The target of assay [7] is T2, BATF3;NFIL3 (Homo sapiens;Homo sapiens, UniProt Q9NR55;Q16649 26-99;64-134, |).
T2 sequence 1: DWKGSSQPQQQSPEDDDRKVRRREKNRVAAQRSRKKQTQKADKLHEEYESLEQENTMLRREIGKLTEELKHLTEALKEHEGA
T2 sequence 2: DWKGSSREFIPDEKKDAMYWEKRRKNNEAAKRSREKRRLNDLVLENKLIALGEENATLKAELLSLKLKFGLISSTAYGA

Assay [8] concerns the target T3, CEBPE;CEBPE (Homo sapiens;Homo sapiens, UniProt Q15744;Q15744 195-267;195-267, |).
T3 sequence 1: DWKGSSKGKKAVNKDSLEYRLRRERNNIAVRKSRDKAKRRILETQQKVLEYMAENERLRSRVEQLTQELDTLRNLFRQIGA
T3 sequence 2: T3 sequence 1

For assay [9], the target named is T4, JUNB;CEBPE (Homo sapiens;Homo sapiens, UniProt P17275;Q15744 259-332;195-267, |).
T4 sequence 1: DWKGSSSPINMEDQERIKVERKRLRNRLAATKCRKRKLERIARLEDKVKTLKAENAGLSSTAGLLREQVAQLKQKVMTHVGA
T4 sequence 2: T3 sequence 1

Assay [10] concerns the target T5, JUNB;BATF (Homo sapiens;Homo sapiens, UniProt P17275;Q16520 259-332;17-90, |).
T5 sequence 1: T4 sequence 1
T5 sequence 2: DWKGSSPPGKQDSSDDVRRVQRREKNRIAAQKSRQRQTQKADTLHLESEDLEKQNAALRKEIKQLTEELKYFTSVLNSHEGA

In assay [11] the target is T6, JUNB;NFE2 (Homo sapiens;Homo sapiens, UniProt P17275;Q16621 259-332;221-337, |).
T6 sequence 1: T4 sequence 1
T6 sequence 2: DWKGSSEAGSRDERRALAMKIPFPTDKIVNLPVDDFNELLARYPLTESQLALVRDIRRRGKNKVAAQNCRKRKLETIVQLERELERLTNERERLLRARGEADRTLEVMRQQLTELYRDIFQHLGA

The target in assay [12] is JUNB;NFE2L1 (Homo sapiens;Homo sapiens, UniProt P17275;Q14494 259-332;609-725, |).
Assay [13] deals with T7, JUNB;HLF (Homo sapiens;Homo sapiens, UniProt P17275;Q16534 259-332;216-293, |).
T7 sequence 1: T4 sequence 1
T7 sequence 2: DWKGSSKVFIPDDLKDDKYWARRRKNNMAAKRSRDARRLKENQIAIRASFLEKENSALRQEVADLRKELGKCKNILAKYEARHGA

Assay [14] has as its target ATF5;JUN (Homo sapiens;Homo sapiens, UniProt Q9Y2D1;P05412 199-275;243-316, |).
Assay [15] has as its target T8, ATF5;BATF3 (Homo sapiens;Homo sapiens, UniProt Q9Y2D1;Q9NR55 199-275;26-99, |).
T8 sequence 1: T1 sequence 1
T8 sequence 2: T2 sequence 1

Assay [16] addresses T9, BATF2;ATF3 (Homo sapiens;Homo sapiens, UniProt Q8N1L9;P18847 8-85;77-150, |).
T9 sequence 1: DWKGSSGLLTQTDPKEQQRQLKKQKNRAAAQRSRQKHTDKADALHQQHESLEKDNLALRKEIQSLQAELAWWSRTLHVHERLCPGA
T9 sequence 2: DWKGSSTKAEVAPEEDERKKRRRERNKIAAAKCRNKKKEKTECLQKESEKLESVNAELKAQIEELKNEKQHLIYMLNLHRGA

Assay [17] has as its target BATF2;ATF4 (Homo sapiens;Homo sapiens, UniProt Q8N1L9;P18848 8-85;269-346, |).
Assay [18] deals with FOS;ATF2 (Homo sapiens;Homo sapiens, UniProt P01100;P15336 128-201;343-417, |).
Assay [19] has as its target T10, JUNB;FOSL1 (Homo sapiens;Homo sapiens, UniProt P17275;P15407 259-332;96-169, |).
T10 sequence 1: T4 sequence 1
T10 sequence 2: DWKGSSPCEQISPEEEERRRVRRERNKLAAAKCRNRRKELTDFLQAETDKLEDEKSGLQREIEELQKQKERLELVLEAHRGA

In assay [20] the target is JUNB;FOS (Homo sapiens;Homo sapiens, UniProt P17275;P01100 259-332;128-201, |).

In publication PMC5349851, “Combinatorial bZIP dimers display complex DNA-binding specificity landscapes” one finds binding signal data, which are given here for 6 sequences.

Sequence of JUNB;FOS (P01100 other isoform, or with tags, fused parts or gaps |): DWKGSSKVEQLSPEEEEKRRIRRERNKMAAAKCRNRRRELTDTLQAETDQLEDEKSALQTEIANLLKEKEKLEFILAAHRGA
Sequence of FOS;DBP (P01100 other isoform, or with tags, fused parts or gaps |): as above
Sequence of FOS;ATF2 (P01100 other isoform, or with tags, fused parts or gaps |, chain 1 of 2): as the sequence (P01100 other isoform, or with tags, fused parts or gaps |) above
Sequence of FOS;ATF2 (P15336 other isoform, or with tags, fused parts or gaps |, chain 2 of 2): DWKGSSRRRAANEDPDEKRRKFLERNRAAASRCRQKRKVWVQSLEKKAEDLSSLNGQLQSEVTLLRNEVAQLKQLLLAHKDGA
Sequence of MAFB;ATF4 (Q9Y5Q3 other isoform, or with tags, fused parts or gaps |, chain 1 of 2): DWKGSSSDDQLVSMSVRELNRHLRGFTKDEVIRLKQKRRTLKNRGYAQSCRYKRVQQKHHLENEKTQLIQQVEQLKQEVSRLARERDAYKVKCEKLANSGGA
Sequence of MAFB;ATF4 (P18848 other isoform, or with tags, fused parts or gaps |, chain 2 of 2): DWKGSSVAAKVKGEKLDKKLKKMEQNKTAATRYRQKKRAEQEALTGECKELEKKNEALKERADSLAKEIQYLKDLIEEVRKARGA
Sequence of JUNB;NFE2L1 (Q14494 other isoform, or with tags, fused parts or gaps |): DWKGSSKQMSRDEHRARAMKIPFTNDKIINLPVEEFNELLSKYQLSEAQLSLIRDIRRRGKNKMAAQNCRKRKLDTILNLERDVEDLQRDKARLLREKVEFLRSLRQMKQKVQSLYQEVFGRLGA
Sequence of BATF2;ATF4 (P18848 other isoform, or with tags, fused parts or gaps |, chain 2 of 2, one chain of several): as the sequence (P18848 other isoform, or with tags, fused parts or gaps |, chain 2 of 2) above
Sequence of DDIT3;CEBPG (P35638 other isoform, or with tags, fused parts or gaps |): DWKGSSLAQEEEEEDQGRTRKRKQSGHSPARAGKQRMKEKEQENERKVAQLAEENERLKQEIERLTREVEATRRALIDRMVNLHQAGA
Sequence of ATF5;JUN (P05412 other isoform, or with tags, fused parts or gaps |): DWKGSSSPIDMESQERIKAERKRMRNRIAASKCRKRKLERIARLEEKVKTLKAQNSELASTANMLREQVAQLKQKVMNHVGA
Sequence of BATF2;JUN (P05412 other isoform, or with tags, fused parts or gaps |): as above

Regarding ATGACGGAAT, the binding signal is 0.0179 relative CSI intensity (max = 1) in [1]; 0.0428 relative CSI intensity (max = 1) in assay [2]; 0.0438 relative CSI intensity (max = 1) in assay [3]; 0.0328 relative CSI intensity (max = 1) in assay [4]; 0.014 relative CSI intensity (max = 1) in assay [5]; 0.00635 relative CSI intensity (max = 1) in [6]. Also, the binding signal in assay [7] was 0.0076 relative CSI intensity (max = 1); in [8] it was 0.00629 relative CSI intensity (max = 1); in assay [9], 0.00513 relative CSI intensity (max = 1); in assay [10], 0.002 relative CSI intensity (max = 1); in assay [11] it was 0.0241 relative CSI intensity (max = 1); in [12], 0.0118 relative CSI intensity (max = 1). For the same sequence, in [13], the binding signal was 0.00331 relative CSI intensity (max = 1).

With ATGATGCAAT, the binding signal in [1] was 0.0452 relative CSI intensity (max = 1); in assay [2], 0.687 relative CSI intensity (max = 1); in assay [3], 0.756 relative CSI intensity (max = 1); in [14], 0.0503 relative CSI intensity (max = 1); in [15] it was 0.00117 relative CSI intensity (max = 1); in assay [4], 0.574 relative CSI intensity (max = 1). In addition, the binding signal in [5] was 0.0202 relative CSI intensity (max = 1); in assay [16], 0.003 relative CSI intensity (max = 1); in [6], 0.00706 relative CSI intensity (max = 1); in assay [17] it was 0.0322 relative CSI intensity (max = 1); in assay [7], 0.0307 relative CSI intensity (max = 1); in assay [8], 0.139 relative CSI intensity (max = 1). Moreover, the values for the binding signal in assay [9], in [11] and in assay [12] were 0.314 relative CSI intensity (max = 1), 0.116 relative CSI intensity (max = 1) and 0.0453 relative CSI intensity (max = 1), respectively.

Take ATGACGCAAT: the binding signal in [18] is 0.00209 relative CSI intensity (max = 1); in assay [1] it was 0.194 relative CSI intensity (max = 1); in assay [2] it was 0.902 relative CSI intensity (max = 1); in assay [3], 0.864 relative CSI intensity (max = 1); in assay [14] it was 0.0554 relative CSI intensity (max = 1); in assay [15] it was 0.00351 relative CSI intensity (max = 1). The binding signal in assay [4] is 0.339 relative CSI intensity (max = 1); in [5], 0.0526 relative CSI intensity (max = 1); in [16], 0.00454 relative CSI intensity (max = 1); in assay [6] it was 0.0567 relative CSI intensity (max = 1); in assay [17], 0.0339 relative CSI intensity (max = 1); in assay [7] it was 0.0474 relative CSI intensity (max = 1). Also, the binding signal in [8] is 0.259 relative CSI intensity (max = 1); in assay [9] it was 0.333 relative CSI intensity (max = 1); in assay [10] it was 0.00832 relative CSI intensity (max = 1); in [19] it was 0.00312 relative CSI intensity (max = 1); in [20], 0.00347 relative CSI intensity (max = 1); in [11], 0.344 relative CSI intensity (max = 1). The binding signal is 0.169 relative CSI intensity (max = 1) in assay [12] and 0.176 relative CSI intensity (max = 1) in [13].

For ATGACGTCAT, the binding signal in assay [18] is 1 relative CSI intensity (max = 1); in [1], 0.887 relative CSI intensity (max = 1); in assay [2], 0.529 relative CSI intensity (max = 1); in [3], 0.516 relative CSI intensity (max = 1); in assay [14], 0.742 relative CSI intensity (max = 1); in [15] it was 0.681 relative CSI intensity (max = 1). The binding signal is 1 relative CSI intensity (max = 1) in assay [4]; 0.336 relative CSI intensity (max = 1) in [5]; 0.0121 relative CSI intensity (max = 1) in assay [16]; 0.299 relative CSI intensity (max = 1) in assay [6]; 0.216 relative CSI intensity (max = 1) in assay [17]; 0.218 relative CSI intensity (max = 1) in assay [7]. Besides, the binding signal was 0.0521 relative CSI intensity (max = 1) in [8]; 0.104 relative CSI intensity (max = 1) in assay [9]; 0.784 relative CSI intensity (max = 1) in assay [10]; 0.3 relative CSI intensity (max = 1) in assay [19]; 0.188 relative CSI intensity (max = 1) in assay [20]; 1 relative CSI intensity (max = 1) in assay [11]. Moreover, the binding signal in assay [12] and in assay [13] was 1 relative CSI intensity (max = 1) throughout.

Take ATGACGTAAT: the binding signal in [18] was 0.133 relative CSI intensity (max = 1); in assay [1], 0.614 relative CSI intensity (max = 1); in [2], 0.502 relative CSI intensity (max = 1); in assay [3], 0.488 relative CSI intensity (max = 1); in assay [14] it was 0.289 relative CSI intensity (max = 1); in assay [15] it was 0.0199 relative CSI intensity (max = 1). Besides, the binding signal in [4] is 0.437 relative CSI intensity (max = 1); in assay [5], 0.108 relative CSI intensity (max = 1); in assay [16], 0.00842 relative CSI intensity (max = 1); in assay [6], 0.116 relative CSI intensity (max = 1); in assay [17], 0.119 relative CSI intensity (max = 1); in assay [7], 0.178 relative CSI intensity (max = 1). The binding signal is 0.0888 relative CSI intensity (max = 1) in [8]; 0.0862 relative CSI intensity (max = 1) in [9]; 0.0325 relative CSI intensity (max = 1) in assay [10]; 0.017 relative CSI intensity (max = 1) in assay [19]; 0.00946 relative CSI intensity (max = 1) in assay [20]; 0.12 relative CSI intensity (max = 1) in assay [11]. Further, the binding signal in assay [12] was 0.116 relative CSI intensity (max = 1); in assay [13], 0.537 relative CSI intensity (max = 1).

In the case of CCTGACGTCA, the binding signal in assay [18] was 0.00727 relative CSI intensity (max = 1); in assay [1], 0.057 relative CSI intensity (max = 1); in [2] it was 0.072 relative CSI intensity (max = 1); in assay [3], 0.0673 relative CSI intensity (max = 1); in assay [14], 0.288 relative CSI intensity (max = 1); in assay [15] it was 0.0107 relative CSI intensity (max = 1). Besides, the binding signal in [4] is 0.0315 relative CSI intensity (max = 1); in assay [5], 0.182 relative CSI intensity (max = 1); in assay [16], 0.00318 relative CSI intensity (max = 1); in assay [6] it was 0.0191 relative CSI intensity (max = 1); in [17], 0.0186 relative CSI intensity (max = 1); in assay [7], 0.00724 relative CSI intensity (max = 1). Further, the binding signal in [8] was 0.00701 relative CSI intensity (max = 1); in assay [9], 0.00962 relative CSI intensity (max = 1); in [10], 0.0101 relative CSI intensity (max = 1); in assay [19], 0.00464 relative CSI intensity (max = 1); in [20] it was 0.00331 relative CSI intensity (max = 1); in [11], 0.0277 relative CSI intensity (max = 1). Further, the binding signal is 0.0112 relative CSI intensity (max = 1) in assay [12] and 0.00417 relative CSI intensity (max = 1) in [13].
